Screens (PubChem)
An excerpt weighted towards active compounds, which were near 2.8% of everything screened.
TGFb SMAD3 inh = qHTS for Inhibitors of TGF-b; HepG2 CAGA-GFP TGF-b/SMAD3 reporter, GFP fluorescence, 18 h; TGF-beta stimulated, 500 pg/mL final; Potency, µM (series often up to 46.1 µM), usual class: inhibitors; hit rate 1.2% among 410,000; AID 588855, 2011; further: nearly all actives have a fitted effect of over 65% in size
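Inhibition was scored as loss of TGF-beta-induced (500 pg/mL final, 18 hours, 37 degrees C) GFP in HEPG2 cells carrying a CAGA-GFP reporter, in DMEM with 1% FBS. Well GFP was summed per cell; Activity was normalised to unstimulated and stimulated DMSO wells, then concentration-response fitting.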
HTT ATP protect = qHTS Multiplex Assay to Identify Dual Action Probes in a Cell Model of Huntington: Cytoprotection (ATP); AID 1471, 2008; PC12 HTT-Q103 induced, cytoprotection, ATP luminescence, 40 h; hit rate 0.14% among 230,000; Potency, µM (series often up to 56.4 µM), most hits filed as activators; further: nearly all actives have a fitted effect of over 45% in size
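PC12 cells stably carrying ecdysone-inducible Htt exon 1 (Q103)–GFP were induced with 100 nM tebufenozide (final) alongside library compounds in a dose series. Cytoprotection was scored as retained ATP by ATPlite luminescence.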
S2 tox = Viability Counterscreen for Primary qHTS for Inhibitors of ATXN expression; S2 cells (HEK-293 line with an ATXN2-luciferase reporter) viability, CellTiter-Fluor protease fluorescence, 24 h; Potency, µM (top dose mostly 56.7 µM), usual class: cytotoxic; hit rate 0.49% among 400,000; AID 651635, 2014; further: nearly all actives have a fitted effect of over 40% in size
HepG2 tox = qHTS for Inhibitors of TGF-b: Cytotox Counterscreen. Potency, µM (titrated, usually from 46.1 µM), actives largely listed as cytotoxic. HepG2 CAGA-GFP viability, ATP luminescence, 18 h. hit rate 0.76% among 410,000. AID 588856, 2011
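HepG2 CAGA-GFP cells (1000/well, DMEM with 1% FBS) received compound, then TGF-beta at 500 pg/mL final, and were incubated 18 hours at 37 degrees C. Viability was read by CellTiter-Glo luminescence. Media-only wells were set as complete cell-killing and DMSO as no toxicity.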
ATXN2 expr inh = Primary qHTS for Inhibitors of ATXN expression. AID 1745845, 2022. HEK-293 ATXN2-luciferase reporter, luminescence, 24 h. hit rate 0.72% among 360,000. Potency, µM (doses to about 57 µM), actives largely listed as inhibitors; further: nearly all actives have a fitted effect of over 55% in size
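qHTS (up to 57 uM final) was run with 24 h compound exposure of reporter cells at 37 °C. Each well was multiplexed: SteadyGlo luminescence measured ATXN2-luciferase expression after a fluorogenic Gly-Phe-AFC viability readout (25 uM final).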
HTT aggregate = qHTS Multiplex Assay to Identify Dual Action Probes in a Cell Model of Huntington: Aggregate Formation (GFP); PC12 HttQ103-GFP aggregates, Acumen cytometry, 40 h; Potency, µM (titrated, usually from 46.1 µM), most hits filed as inhibitors; hit rate 1.1% among 220,000; further: nearly all actives have a fitted effect of over 60% in size
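Inducible Q103 Huntingtin exon 1–GFP PC12 line, 1500 cells/well in phenol red free DMEM with 5% equine and 5% calf serum. Tebufenozide 100 nM induced expression; compounds titrated; aggregates quantified by cytometry.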
Each line names hits and unclear results; the compound was inactive in the other large screens; ! = not active in a repeat. The call rests on the fitted dose curve; in most records, active means well fitted curve in the direction sought with a large enough effect; inconclusive means small, poorly fitted or top-dose-only effect, or another doubt; inactive means no such curve, though single readings can be large; an effect the other way counts as inactive or inconclusive.

C1=C2CCCN[C@H]2[C@@H]2C[C@H]1[C@@H]1CCCCN1C2	none (no result: TGFb SMAD3 inh, HTT ATP protect, S2 tox, HepG2 tox, HTT aggregate)
CC1OC(OC2C(O)CC(OC3C(O)CC(OC4CCC5(C)C(CCC6C5CCC5(C)C(C7=CC(=O)OC7)C(O)CC65O)C4)OC3C)OC2C)CC(O)C1O (stereo unspecified)	TGFb SMAD3 inh inconclusive, S2 tox inconclusive, ATXN2 expr inh 0.32µM (no result: HTT ATP protect, HTT aggregate)
COc1cccc(C(=O)CCN[C@@H](C)[C@H](O)c2ccccc2)c1	S2 tox 32µM!, ATXN2 expr inh inconclusive (no result: TGFb SMAD3 inh, HTT ATP protect, HepG2 tox, HTT aggregate)
CSCC[C@@H](NC(=O)[C@@H](Cc1ccccc1)NC(=O)CNC(=O)CNC(=O)[C@@H](N)Cc1ccc(O)cc1)C(=O)O	none (no result: TGFb SMAD3 inh, HTT ATP protect, S2 tox, HepG2 tox, HTT aggregate)
O=C(O)[C@H]1[C@H](C(=O)O)[C@H]2CC[C@@H]1O2	none (no result: TGFb SMAD3 inh, S2 tox, HepG2 tox, ATXN2 expr inh, HTT aggregate)
C[C@@]12OC(=O)[C@]1([C@@H](O)[C@@H]1C=CCCC1)NC(=O)[C@H]2CCCl	ATXN2 expr inh 0.019µM (no result: TGFb SMAD3 inh, HTT ATP protect, S2 tox, HepG2 tox, HTT aggregate)
CCOC(=O)[C@]12Cc3cc(C)ccc3[C@H]1N(C)C(=O)c1ccccc12	S2 tox inconclusive (no result: TGFb SMAD3 inh, HTT ATP protect, HepG2 tox, HTT aggregate)
CCCCCCCCCC[N+](C)(C)CCCCCCCCCC	HTT aggregate inconclusive (no result: TGFb SMAD3 inh, S2 tox, HepG2 tox, ATXN2 expr inh)
Cn1ncnc2c(=O)n(C)c(=O)nc1-2	TGFb SMAD3 inh 0.11µM, S2 tox 4.5µM, HepG2 tox 0.2µM, ATXN2 expr inh 3.5µM, HTT aggregate 5µM
CC1OC(OC2C=C3CCC4C(CCC5(C)C(c6ccc(=O)oc6)CCC45O)C3(C)CC2)C(O)C(OC2OC(CO)C(O)C(O)C2O)C1O (stereo unspecified)	TGFb SMAD3 inh 0.4µM, S2 tox inconclusive, ATXN2 expr inh 0.0075µM (no result: HTT ATP protect, HTT aggregate)
CCc1cc2c(N3CCN(C)CC3)ncnc2s1	HTT aggregate inconclusive
CCOC(=O)[C@]12Cc3cc(OC)ccc3[C@H]1N(C)C(=O)c1ccccc12	none (no result: TGFb SMAD3 inh, HTT ATP protect, HepG2 tox, HTT aggregate)
CN(C)C(=O)C(CCN1CCC(O)(c2ccc(Cl)cc2)CC1)(c1ccccc1)c1ccccc1	S2 tox inconclusive, ATXN2 expr inh 27µM!, HTT aggregate inconclusive
CCCCCCCCCCCCCCCC[N+](C)(C)C	TGFb SMAD3 inh inconclusive, S2 tox inconclusive, ATXN2 expr inh 32µM!, HTT aggregate inconclusive
Fc1ccc(CCNCc2ccc(Cl)c(Cl)c2)cc1	TGFb SMAD3 inh inconclusive, S2 tox inconclusive, HepG2 tox 13µM, ATXN2 expr inh inconclusive
Cc1ccc(-c2nc3c(=O)n(C)c(=O)nc-3n(C)n2)cc1	TGFb SMAD3 inh 0.79µM, HepG2 tox 1µM (no result: HTT ATP protect, S2 tox, ATXN2 expr inh, HTT aggregate)
C[C@H]1C(=O)O[C@H]2CCN3CC=C(COC(=O)[C@](C)(O)[C@@]1(C)O)[C@H]23	none (no result: TGFb SMAD3 inh, S2 tox, HepG2 tox, ATXN2 expr inh, HTT aggregate)
CCOC(=O)[C@]12Cc3cc(Cl)ccc3[C@H]1N(C)C(=O)c1ccccc12	none (no result: TGFb SMAD3 inh, HTT ATP protect, HepG2 tox, HTT aggregate)
Cc1ccc2c(c1)C1CN(C)CCC1N2C(=O)c1cccs1 (stereo unspecified)	none
O=[N+]([O-])c1ccc(Sc2nc3ccccc3o2)c([N+](=O)[O-])c1	TGFb SMAD3 inh inconclusive, HepG2 tox 13µM, ATXN2 expr inh inconclusive (no result: S2 tox)
CN(CCC(=O)O)C1=Nc2ccc(Cl)cc2C(c2ccccc2)=[N+]([O-])C1	none (no result: TGFb SMAD3 inh, S2 tox, HepG2 tox, ATXN2 expr inh, HTT aggregate)
COC(=O)[C@@H]1C[C@@H]1[C@@H](NP(=O)(c1ccccc1)c1ccccc1)c1ccccc1	none (no result: TGFb SMAD3 inh, S2 tox, HepG2 tox, ATXN2 expr inh, HTT aggregate)
